Source: PubChem BioAssay (The Scripps Research Institute Molecular Screening Center)
The list is not random: actives were taken first. Their share in the collection is about 3.5%.
GPR151 activ = activates the human receptor GPR151; PathHunter beta-arrestin GPR151 cells, luminescence; activation, % at 11.2 µM; actives 1% (n = 650,000); Q8TDV0; AID 1508602; in the data active = activation above about 4.9%
Target sequence (Q8TDV0 whole entry, looked up): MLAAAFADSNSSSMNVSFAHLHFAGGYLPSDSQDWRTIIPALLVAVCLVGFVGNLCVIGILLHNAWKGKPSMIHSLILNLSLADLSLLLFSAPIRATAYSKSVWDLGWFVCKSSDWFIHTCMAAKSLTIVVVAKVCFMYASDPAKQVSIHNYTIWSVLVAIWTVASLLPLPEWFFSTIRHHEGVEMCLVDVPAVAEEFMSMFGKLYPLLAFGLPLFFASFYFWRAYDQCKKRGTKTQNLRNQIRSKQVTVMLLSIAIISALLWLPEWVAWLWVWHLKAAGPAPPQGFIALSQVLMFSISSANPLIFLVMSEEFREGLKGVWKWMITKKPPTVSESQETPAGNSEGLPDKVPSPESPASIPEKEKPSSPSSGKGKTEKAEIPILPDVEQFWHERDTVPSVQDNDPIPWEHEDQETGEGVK
TEAD-YAP inh = TEAD-YAP interaction inhibition; AID 1259422; inhibition, % at 9.12 µM; actives 1.4% (n = 640,000); HEK-TIYL cells, TEAD-Gal4/YAP UAS-luciferase luminescence; in the data active = inhibition above about 32%
MITF primary = blocks human microphthalmia-associated transcription factor; AlphaScreen MITF homodimerization, bead proximity signal; inhibition, % at 2.6 µM; actives 0.91% (n = 650,000); in the data active = inhibition above about 50%
FBW7 act = human FBW7 E3 ligase activation, primary screen; Q969H0; AlphaScreen FBW7–phospho-cyclin E peptide binding, activator screen; normalized activity (activation), % at 26.1 µM; actives 0.13% (n = 650,000); in the data active = normalized activity above about 1.9%;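 also: purified mutant Fbw7 with reduced substrate affinity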
Numbers stand for hits; – = inactive.

SMILES	GPR151 activ	TEAD-YAP inh	MITF primary	FBW7 act
c1ccc(-c2ccc3cnc(Nc4ccc(-n5cnc(N6CCOCC6)n5)cc4)nc3c2)cc1	–	–	–	–
CC(=O)Nc1ccc(-n2c(C)ccc2C)c(C(=O)O)c1	–	–	57	–
Cc1ccc(-n2[nH]nnc2=S)cc1C	–	–	–	–
O=C(CN1CCCC1)Nc1ccccc1	–	–	–	–
O=C(CCl)N1CCN(c2ccc([N+](=O)[O-])cc2)CC1	–	34	–	–
O=S(=O)(c1ccccc1)N1CCC(O)(CSc2ccc(Cl)cc2)CC1	–	39	–	–
O=S(=O)(NCCC12CC3CC(CC(C3)C1)C2)c1cccc2nsnc12	–	–	–	–
Oc1ccccc1-c1nc(Nc2ccccc2F)c2ccccc2n1	–	–	–	–
CCN(CC)C(=O)c1oc2ccc(S(=O)(=O)N3CC(C)CC(C)C3)cc2c1C (configuration not stated)	–	40.3	–	–
CCCCc1ccc(-c2nc(Nc3cc(Oc4ccccc4)cc([N+](=O)[O-])c3)c3ccccc3n2)cc1	–	50	–	–
COc1cc2nc(CN3CCN(c4ccccc4F)CC3)[nH]c(=O)c2cc1OC	–	48	–	–
CCCc1ccc(C2=NNC(=NC)SC2)cc1	–	96.7	–	–
CN1CCN(CCCNc2nc(=S)[nH]c3ccccc23)CC1	–	–	–	–
Cc1[nH]ncc1-c1ccc(NC(=O)C2COc3ccccc3O2)c(SCCN(C)C)c1 (configuration not stated)	–	–	–	–
COc1cc(Nc2cc(N3CCCC3)c3noc4c3c2C(=O)c2ccccc2-4)cc(OC)c1OC	–	–	–	–
OC1CCC(Nc2nccc(NCc3cccc(C(F)(F)F)c3)n2)CC1 (configuration not stated)	–	47.9	–	–
C=CCNC1=CC(=O)C(=O)c2ccccc21	–	–	–	–
FC(F)(F)c1cccc(Nc2nc3nonc3nc2Nc2ccc(Cl)cc2)c1	–	81.5	–	–
CCCCN1/C(=C/c2ccc3ccccc3[n+]2CC)Sc2ccccc21	–	92.1	–	–
Fc1ccc(-c2cnn3c(NCCc4cccnc4)ccnc23)cc1Cl	–	–	–	–
CCOc1ccc(C(=O)Nc2nc3c(OCC)cccc3s2)cc1	–	–	–	–
Cc1[nH]c2ccc(F)cc2c1CCNS(=O)(=O)c1cc([N+](=O)[O-])ccc1Cl	–	61	–	–
CC(C)c1cc(C(=O)Nc2cccc(O)c2)no1	–	81	–	–
Cc1csc(NC(=O)CSc2nnc(-c3ccccn3)n2-c2ccccc2Cl)n1	–	62	–	–
O=C(N/N=C/c1ccc(O)c(O)c1)c1cccc(N/N=C/c2ccc(O)c(O)c2)c1	–	–	105	–
SMILES	GPR151 activ	TEAD-YAP inh	MITF primary	FBW7 act
COc1ccc(-c2cnc(N3CCC4(CC3)OCCO4)nc2)cc1	–	–	–	–
CC(=O)c1c(C)oc2ccc(N(C(C)=O)S(=O)(=O)c3cccc4cccnc34)cc12	–	52	–	–
COC(=O)c1ccc(NC(=O)CC2C(=O)N(c3ccc(F)cc3)C(=S)N2CCc2ccc(OC)c(OC)c2)cc1 (configuration not stated)	–	–	–	–
CCN1/C(=C/c2ccc3ccccc3[n+]2CC)Sc2ccc(OC)cc21	–	90.0	–	–
CCOc1ccc2[nH]c(=O)c(CN(Cc3cccnc3)S(=O)(=O)c3ccccc3)cc2c1	–	40.8	–	–
COc1cc(Nc2nc3ccc(C(=O)NCc4ccccc4)cc3s2)cc(OC)c1OC	–	–	–	–
COCCNc1cc(-c2ccc(F)cc2)nc(-c2ccccn2)n1	–	74	–	–
COC(=O)c1ccc(NC(=O)CSc2nnc3[nH]c(=O)c(C)c(C)n23)cc1	–	–	–	–
O=C1c2ccccc2C(=O)N1c1ncc(Cc2cc(Cl)ccc2Cl)s1	–	–	–	–
COc1cc(NC(=O)c2sc3ncnc(N4CCN(c5ccccc5F)CC4)c3c2C)cc(OC)c1OC	–	32	–	–
CCOc1cc(C2C(C#N)=C(N)Oc3cc4c(cc32)OCO4)cc(Br)c1OC (configuration not stated)	–	56.9	–	–
O=[N+]([O-])c1c(N2CCCCCC2)ncnc1N1CCCCCC1	–	–	–	–
Cc1nn(-c2ccccc2)c(Cl)c1C(=O)Nc1ccc(I)cc1	–	–	–	–
COCC(=O)Nc1cnn(-c2ccc(C(=O)N(C)CCOc3ccc(C)cc3)cc2)c1	–	–	–	–
Oc1c(C(Nc2ccccn2)c2ccc(C(F)(F)F)cc2)ccc2cccnc12 (configuration not stated)	–	46	–	–
O=C(O)CCN(Cc1ccc(Cl)cc1)S(=O)(=O)c1ccc(Br)cc1	–	–	–	2.1
CCOc1ccc2[nH]cc(C(=O)NCc3cccnc3)c(=O)c2c1	–	41	–	–
Cc1cccc(C)c1NC(=S)N1CCCCC1CO (configuration not stated)	–	–	–	–
CC(C)N(CCNc1nc(Nc2ccccc2)nc2c1ncn2Cc1ccc(C(F)(F)F)cc1)C(C)C	–	–	–	–
O=C1c2ccccc2C(=O)c2c1oc1c3c(ccc21)OCN(CCCN1CCOCC1)C3	–	81	–	–
COc1cccc2cc(C(=O)Nc3ccccc3)/c(=N/O)oc12	–	34.1	–	–
COc1ccccc1C(=O)Nc1cccc(N2CCC(NCCc3cnccn3)CC2)c1	–	–	–	–
O=C(O)c1ccccc1C(=O)Nc1cccc(Cl)c1Cl	–	–	–	–
O=C(NCC1CC(Cc2ccc(F)cc2)=NO1)c1n[nH]c2c1CCC2 (configuration not stated)	–	–	–	–
O=C(CCc1ccc(S(=O)(=O)N2CCOCC2)cc1)N/N=C/c1ccc(O)c(O)c1O	–	–	54	–
SMILES	GPR151 activ	TEAD-YAP inh	MITF primary	FBW7 act
CN=C(NS(=O)(=O)c1ccc(C)cc1C)c1ccccc1	–	–	–	–
O=C(/C=C/Nc1ccccc1O)c1ccco1	–	–	–	–
Cc1ccc(OCC(=O)NC(=S)Nc2ccccn2)c(Br)c1	–	87.8	–	–
CC(C)NCC(O)CNC(C)C1COc2ccccc2O1 (configuration not stated)	–	–	–	–
O=C(Nc1cc2cc([N+](=O)[O-])ccc2oc1=O)c1ccccc1	–	–	–	–
CC(C)n1cnc2c(NCc3nc4ccccc4[nH]3)nc(-c3ccc(C(=O)N4CCN(C)CC4)cc3)nc21	–	65	–	–
COC(=O)N/N=C\c1c(C)nn(-c2ccccc2)c1Cl	–	–	–	–
COc1cc2nc(-c3ccc(N4CCOCC4)nc3)nc(NCCO)c2cc1OC	–	–	–	–
